These results are taken from PubChem BioAssay AID2284109 (EPA ToxCast).

Each structure is given as a SMILES string. Active and inactive are the calls of the source. How the source made its calls: active means hit-call score of the fitted dose curve at least 0.9, where 1 is the maximum; inactive means score below 0.9.

Sequence of human p38beta (SAPK2) CMGC Kinase, MAPK11 (gene 5600) (Q15759 whole entry, looked up): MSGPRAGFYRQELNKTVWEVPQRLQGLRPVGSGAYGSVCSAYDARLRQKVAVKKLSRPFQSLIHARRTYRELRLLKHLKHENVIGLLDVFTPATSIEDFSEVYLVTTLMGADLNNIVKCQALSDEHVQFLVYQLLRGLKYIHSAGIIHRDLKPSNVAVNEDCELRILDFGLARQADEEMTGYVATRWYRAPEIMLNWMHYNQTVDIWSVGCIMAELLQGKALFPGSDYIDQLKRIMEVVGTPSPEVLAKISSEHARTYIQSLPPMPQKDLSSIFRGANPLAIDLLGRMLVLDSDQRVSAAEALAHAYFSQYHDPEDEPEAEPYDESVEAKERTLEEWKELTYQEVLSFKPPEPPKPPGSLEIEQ

The test has as its target human p38beta (SAPK2) CMGC Kinase, MAPK11 (gene 5600) (UniProt Q15759). Put plainly: ERF_KP_ENZ_hMAPK11: Eurofins (ERF) Enzymatic Radiometric [10 uM ATP] KinaseProfiler LeadHunter Assay for human p38beta (SAPK2) CMGC Kinase. As to the method:
ERF_KP_ENZ_hMAPK11 is a biochemical, single-readout assay that uses extracted gene-proteins in a cell-free assay. Measurements were taken 0.66 hour after chemical dosing in a 96-well plate. See SAPK2 (p38beta) Human CMGC Kinase Enzymatic Radiometric Assay [10 uM ATP], KinaseProfiler.ERF_KP_ENZ_hMAPK11 is an assay component calculated from the ERF_KP_ENZ_hMAPK11 assay. It is designed to measure enzyme activity using a type of enzyme reporter as detected by scintillation counting with radiometry technology.Data from the assay component ERF_KP_ENZ_hMAPK11 was analyzed at the assay endpoint, ERF_KP_ENZ_hMAPK11, in the positive analysis fitting direction relative to DMSO as the negative control and baseline of activity. Using a type of enzyme reporter, loss-of-signal activity can be used to understand changes in enzymatic activity as they relate to gene MAPK11. To generalize the intended target to other relatable targets, this assay endpoint is annotated to the kinase intended target family, where the subfamily is serine/threonine kinase.
SAPK2b (h) is incubated with 25 mM Tris pH 7.5, 0.02 mM EGTA, 0.33 mg/mL myelin basic protein, 10 mM MgAcetate and [gamma-33P]-ATP (specific activity and concentration as required). The reaction is initiated by the addition of the Mg/ATP mix. […]
One may read the AC50 as the concentration giving half of the maximal activity seen. Take `O=C(/C=C/c1ccc(O)cc1)CC(=O)/C=C/c1ccc(O)cc1`: the AC50 is 293 pM (active).
